Experimental data: the supplement of paper PMC12297408
Structures can show the parent of a compound that is named as a salt. In all, about 1,300 compounds went through this assay and about 40 (3%) showed activity. The entries come from a sample that favours actives as a whole.

Tested on: Plasmodium falciparum NF54/iGP1_RE9H ulg8 stage V gametocytes
Assay: gametocyte viability (luciferase signal relative to DMSO control) (% of DMSO control); higher = less gametocytocidal activity, active = 50 or less
Settings: exposure time: 72 h
How it was run: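 NF54/iGP1_RE9Hulg8 stage V gametocytes (day 12; ~2.5% gametocytemia, 3% hematocrit) were incubated with compounds at 10 µM or 1 µM final, in one well each, for 72 h at 37 °C in medium with 0.5% Albumax II. Luminescence after D-luciferin addition was read on an IVIS Lumina II. Viability refers to the mean of plate DMSO vehicle wells.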

Compound	gametocyte viability (concentration: 1 µM)	gametocyte viability (concentration: 10 µM)
CN1CCN(C(c2ccccc2)c2ccc(Cl)cc2)CC1 (stereo unspecified) [Chlorcyclizine hydrochloride]	96.9 (inactive)	91.7 (inactive)
Nc1c2c(nc3ccccc13)CCCC2O (racemic) [Hydroxytacrine maleate (R,S)]	101 (inactive)	93.6 (inactive)
COC(=O)C1=C(C)NC(C)=C(C(=O)OC)C1c1ccccc1[N+](=O)[O-] [Nifedipine]	91.8 (inactive)	80.7 (inactive)
C[C@@H](O)[C@H]1C(=O)N2C(C(=O)O)=C(SCCNC=N)C[C@H]12 [Imipenem]	88.8 (inactive)	87.5 (inactive)
CN(N=O)C(=O)N[C@H]1C(O)O[C@H](CO)[C@@H](O)[C@@H]1O (mixture of isomers) [Streptozotocin]	84.7 (inactive)	92.1 (inactive)
COc1cc2nc(N3CCN(C(=O)C4CCCO4)CC3)nc(N)c2cc1OC (stereo unspecified) [Terazosin hydrochloride]	96.5 (inactive)	92.6 (inactive)
Nc1c2ccccc2nc2ccccc12 [Aminacrine]	85.8 (inactive)	81.4 (inactive)
Cc1c(C)c2c(c(C)c1O)CCC(C)(C(=O)O)O2 (stereo unspecified) [Trolox]	88.2 (inactive)	87.5 (inactive)
CN/C(=N\CCSCc1nc[nH]c1C)NC#N [Cimetidine]	100 (inactive)	94.5 (inactive)
O=C1Cc2cc(CCN3CCN(c4nsc5ccccc45)CC3)c(Cl)cc2N1 [Ziprasidone  Hydrochloride]	82.9 (inactive)	71.6 (inactive)
Cc1c(-c2ccccc2)oc2c(C(=O)OCCN3CCCCC3)cccc2c1=O [Flavoxate hydrochloride]	92 (inactive)	87 (inactive)
CN1CCC(=C2c3ccccc3CCc3cccnc32)CC1 [Azatadine maleate]	79.7 (inactive)	80.8 (inactive)
CC1=C(/C=C/C(C)=C/C=C/C(C)=C/C(=O)O)C(C)(C)CCC1 [Retinoic acid]	82.1 (inactive)	64 (inactive)
COc1cc(N)c(Cl)cc1C(=O)NC1CCN(CCCOc2ccc(F)cc2)CC1OC (stereo unspecified) [Cisapride]	95.9 (inactive)	96.7 (inactive)
CSc1ccc2c(c1)C(N1CCN(C)CC1)Cc1ccccc1S2 (stereo unspecified) [Methiothepin maleate]	86.1 (inactive)	75.3 (inactive)
COc1cc(-c2ccc(N=Nc3ccc4c(S(=O)(=O)O)cc(S(=O)(=O)O)c(N)c4c3O)c(OC)c2)ccc1N=Nc1ccc2c(S(=O)(=O)O)cc(S(=O)(=O)O)c(N)c2c1O [Chicago sky blue 6B]	80.1 (inactive)	82.1 (inactive)
NC(=O)C(c1ccccc1)(c1ccccc1)[C@@H]1CCN(CCc2ccc3c(c2)CCO3)C1 [Darifenacin hydrobromide]	81.7 (inactive)	84.2 (inactive)
Cn1c(=O)c2c(ncn2CC2OCCO2)n(C)c1=O [Doxofylline]	86.6 (inactive)	86.7 (inactive)
CCN1CCN(C(=O)N[C@@H](C(=O)N[C@@H]2C(=O)N3C(C(=O)O)=C(CSc4nnnn4C)CS[C@H]23)c2ccc(O)cc2)C(=O)C1=O [Cefoperazone dihydrate]	79.3 (inactive)	83.8 (inactive)

Compound	gametocyte viability (concentration: 1 µM)	gametocyte viability (concentration: 10 µM)
O=C(N/N=C/c1ccc([N+](=O)[O-])o1)c1ccc(O)cc1 [Nifuroxazide]	95.9 (inactive)	30.6 (active)
O=C1CC[C@@H](C(=O)N2CSC[C@H]2C(=O)O)N1 [Pidotimod]	83.8 (inactive)	81.2 (inactive)
NNc1nncc2ccccc12 [Hydralazine hydrochloride]	94.8 (inactive)	12.8 (active)
CC(C)(S)[C@@H](N)C(=O)O [Penicillamine]	92.4 (inactive)	93.1 (inactive)
c1coc(CNc2ncnc3nc[nH]c23)c1 [6-Furfurylaminopurine]	86.5 (inactive)	75.6 (inactive)
N=C(NCCCCCCNC(=N)NC(=N)Nc1ccc(Cl)cc1)NC(=N)Nc1ccc(Cl)cc1 [Chlorhexidine]	92.1 (inactive)	1.08 (active)
CCCc1nc2c(C)cc(-c3nc4ccccc4n3C)cc2n1Cc1ccc(-c2ccccc2C(=O)O)cc1 [Telmisartan]	80 (inactive)	88.2 (inactive)
Cc1cc(NC(=O)C2=C(O)c3ccccc3S(=O)(=O)N2C)no1 [Isoxicam]	82.8 (inactive)	81.8 (inactive)
COc1ccc(CN(CCN(C)C)c2ccccn2)cc1 [Pyrilamine maleate]	90.9 (inactive)	100 (inactive)
CCN(CCO)CCCC(C)Nc1ccnc2cc(Cl)ccc12 (stereo unspecified) [Hydroxychloroquine sulfate]	83.3 (inactive)	80.8 (inactive)
CCCNC(C)C(=O)Nc1c(C)csc1C(=O)OC (stereo unspecified) [Articaine hydrochloride]	81.9 (inactive)	83 (inactive)
CCN(CC)CCOc1ccc(C(=C(Cl)c2ccccc2)c2ccccc2)cc1 [Clomiphene citrate (Z,E)]	82.4 (inactive)	95.2 (inactive)
Cc1cc(C2CCCCC2)n(O)c(=O)c1 [Ciclopirox ethanolamine]	85.5 (inactive)	86.8 (inactive)
CCCCCCNC(=O)n1cc(F)c(=O)[nH]c1=O [Carmofur]	80.2 (inactive)	76.4 (inactive)
CCCNCC(O)COc1ccccc1C(=O)CCc1ccccc1 (stereo not drawn) [Propafenone hydrochloride]	81.6 (inactive)	75.7 (inactive)
CCCCC(=O)N(Cc1ccc(-c2ccccc2-c2nnn[nH]2)cc1)[C@H](C(=O)O)C(C)C [Valsartan]	81.5 (inactive)	81 (inactive)
CN1CCN(CCCN2c3ccccc3Sc3ccc(Cl)cc32)CC1 [Prochlorperazine dimaleate]	81.3 (inactive)	78.9 (inactive)
CC(=O)c1ccc2c(c1)N(CCCN1CCC(CCO)CC1)c1ccccc1S2 [Piperacetazine]	79.4 (inactive)	80.8 (inactive)
C=C(CC)C(=O)c1ccc(OCC(=O)O)c(Cl)c1Cl [Ethacrynic acid]	90.4 (inactive)	92.5 (inactive)
